We go through 39 molecules from PubChem BioAssay (NCI).

SMILES strings stand for the structures. The panel holds about 83,000 compounds, 20% with a hit somewhere; the sample as a whole holds those more often.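 Treatment: one concentration, 48 hours, 96-well format. Scoring: percent growth, with anything below 10 considered active.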 The source made the active and inactive calls.

The first test concerns HCT-15 colon. In words: NCI-60 one-dose screen, 48 h (100 = growth as untreated, 0 = no growth, -100 = all killed). To be noted: 10 µM unless noted.
On to `COc1ccccc1-c1nc2ccc3[nH]ncc3c2c2c1CCCC2`, for which the growth was 88.6% (inactive).

As for `O=c1ccc2nc(-c3ccccc3)nn(-c3ccccn3)c-2c1`, the growth is 33.9% (inactive).

In the case of `Nc1ncc(-c2ccc3ncnc(N4CCc5cc(F)c(Cl)cc54)c3c2)cc1C=O`, the growth was 26.5% (inactive).

In the case of `C#Cc1ccc(NC(=O)Cc2ccc(/C=C/C(=O)c3nccn3C)cc2)cc1`, the growth was 23% (inactive).

For the molecule `CCCCN(CCC#N)C(N)=O`, the growth was 101% (inactive).

For `COc1ccc(-c2cn(Cc3ccc4c(Br)cc(Br)c(O)c4n3)nn2)cc1`, the growth was 39.3% (inactive).

As to `CCc1ccc(Cc2cnc(NC(=O)c3cc(C)oc3C)s2)cc1`, the growth was 24.3% (inactive).

Take `COc1cc(/C=C/c2cc(/C=C/c3ccc(O)c(OC)c3)n(C(=O)Nc3ccc(C)cc3C)n2)ccc1O`: the growth was 3.84% (active).

`Clc1nc(N2CCC[N+]3(CC2)CC[N+]2(CCCNCC2)CC3)nc(N2CCC[N+]3(CC2)CC[N+]2(CCCNCC2)CC3)n1` (stereo not drawn): the growth is 83.2% (inactive).

Turning to `O=S(=O)(Nc1ccc(Br)cc1)c1ccc(-c2cnc(C3CC3)o2)cc1`, the growth is 20.8% (inactive).

For the molecule `O=C1N/C(=N/N=C(c2ccccc2)c2ccccc2)S/C1=C\c1ccc(Br)cc1`, the growth was 97.8% (inactive).

As to `COc1cc(OCc2cccc(-c3ccc4c(c3)OCCO4)c2C)cc(OC)c1C=O`, the growth is 60.1% (inactive).

Regarding `COC(=O)c1c(C)nc(C)c2c1C(=O)C(Br)=C(NCCCCO)C2=O`, the growth was 49.8% (inactive).

Take `COc1ccc(CNc2c3ccccc3nc3ccccc23)cc1OC`: the growth is 10.3% (inactive).

`COc1cc(/C=C/C(=O)c2ccc(-n3cc(CN4CCN(c5cc6c(cc5F)c(=O)c(C(=O)O)cn6C5CC5)CC4)nn3)cc2)cc(OC)c1OC`: the growth was 90.6% (inactive).

`CCCCCC(C)(O)C(C(=O)O)c1ccccc1` (stereo not drawn): the growth was 106% (inactive).

In the case of `C[C@@H]1N=C(c2ccc(Cl)cc2Cl)Nc2nc3ccccn3c2C1=O`, the growth is 35.1% (inactive).

In the case of `O=C(Nc1ccccc1)Nc1ccccc1CNc1nc(Nc2ccc(OCCN3CCCC3)cc2)ncc1Cl`, the growth is 41.4% (inactive).

With `COc1ccc(S(=O)(=O)N(C)c2oc(-c3ccc(Cl)cc3)nc2C#N)cc1`, the growth is 44.3% (inactive).

With `COc1cccc(C(=O)Nc2cccc(NC(=O)c3ccccn3)c2)c1`, the growth was 90.7% (inactive).

Consider `CS(=O)(=O)c1ccc(/C(=N/NC(N)=S)c2ccc(F)cc2)cc1`, for which the growth is 98.4% (inactive).

As to `CSc1nc(N)c2c(n1)NC(c1ccccc1)C1CCc3ccccc3C1=N2` (stereo not drawn), the growth is 46.8% (inactive).

`COc1cccc(CNc2nnc(C)c(C)n2)c1O`: the growth was 98.9% (inactive).

For `COc1ccc(NC(=O)CSc2oc(-c3ccccc3)nc2S(=O)(=O)c2ccc(Cl)cc2)c(OC)c1`, the growth is 73.7% (inactive).

With `O=C(c1ccc(F)cc1)C1CCN(CCn2c(=O)[nH]c3ccccc3c2=O)CC1`, the growth was 105% (inactive).

As to `CC(=O)OCC(=O)O[C@@H]1C[C@]2(C(C)C)O[C@@]1(C)[C@@H]1CC[C@@H](C)[C@H]1[C@@H]2OC(=O)/C=C/c1ccccc1`, the growth is 81.4% (inactive).

With `O=C(Nc1ncc(Cc2ccccc2)s1)c1cc(-c2ccccc2)nc2ccccc12`, the growth was 94.7% (inactive).

Regarding `O=c1cc(-c2nccc3c2[nH]c2ccccc23)c2cc(Cl)ccc2o1`, the growth was 24.3% (inactive).

As for `O=C(CN1C(=O)NC2NC(=O)NC21)N/N=C/c1cccc([N+](=O)[O-])c1` (stereo not drawn), the growth is 100% (inactive).

In the case of `CCCCCCCCCCCCCC[n+]1ccc2c(C)c3c(c(C)c2c1)c1cc(O)ccc1n3CC`, the growth is 19.9% (inactive).

In the case of `C=C(C)[C@@H]1CCC[C@]2(C(=O)OC)CC[C@]3(C)[C@@H](CC[C@@H]4[C@@]5(C)CCCNC(C)(C)[C@@H]5CC[C@]43C)[C@@H]12`, the growth was 93.1% (inactive).

`COc1cc2c(cc1-c1c(C)noc1C)ncc1nc(C3CCOCC3)n(C3CCC(OC(F)F)CC3)c12` (stereo not drawn): the growth was 33.2% (inactive).

As for `O=C1CCC(C(=O)N/N=C/c2ccc([N+](=O)[O-])cc2)N1` (stereo not drawn), the growth is 98.9% (inactive).

For the molecule `COc1cc(C(=O)/C=C/c2c(-c3cccs3)nc3sc(C)cn23)cc(OC)c1OC`, the growth was 10.4% (inactive).

As to `O=C(NS(=O)(=O)c1ccccc1)n1cc(-c2ccncc2)c(-c2cc(O)cc(Cl)c2)n1`, the growth is 95.9% (inactive).

As for `COC(CCP(=O)(c1ccccc1)c1ccccc1)(C(=O)c1ccccc1)c1ccccc1` (stereo not drawn), the growth was 52.6% (inactive).

`Cn1nc(-c2ccc(Cl)cc2)nc2c(=O)n(C)c(=O)nc1-2`: the growth was -67.5% (active).

For `CC1(C)CCC[C@]23C(=O)O[C@](O)(C(=O)C4=C[C@@](C)(/C=C/CCCc5ccc6ccc7cccc8ccc5c6c78)CC[C@@]42O)[C@@H]13`, the growth was -69.3% (active).

For `COc1ccc(C2=C/C(=C\c3ccccc3O)C(=O)N2Cc2ccccc2)cc1`, the growth is 67.6% (inactive).

The test system of a further test is HT29 colon. The description is as above. To be noted: 10 µM unless noted.
Regarding `COc1ccccc1-c1nc2ccc3[nH]ncc3c2c2c1CCCC2`, the growth was 67.5% (inactive).

For `O=c1ccc2nc(-c3ccccc3)nn(-c3ccccn3)c-2c1`, the growth was -46.5% (active).

As to `Nc1ncc(-c2ccc3ncnc(N4CCc5cc(F)c(Cl)cc54)c3c2)cc1C=O`, the growth was 16.4% (inactive).

For the molecule `C#Cc1ccc(NC(=O)Cc2ccc(/C=C/C(=O)c3nccn3C)cc2)cc1`, the growth is 6.76% (active).

In the case of `CCCCN(CCC#N)C(N)=O`, the growth is 114% (inactive).

Turning to `COc1ccc(-c2cn(Cc3ccc4c(Br)cc(Br)c(O)c4n3)nn2)cc1`, the growth is 89.5% (inactive).

Turning to `CCc1ccc(Cc2cnc(NC(=O)c3cc(C)oc3C)s2)cc1`, the growth is 10.8% (inactive).

As for `COc1cc(/C=C/c2cc(/C=C/c3ccc(O)c(OC)c3)n(C(=O)Nc3ccc(C)cc3C)n2)ccc1O`, the growth is -38.5% (active).

Take `Clc1nc(N2CCC[N+]3(CC2)CC[N+]2(CCCNCC2)CC3)nc(N2CCC[N+]3(CC2)CC[N+]2(CCCNCC2)CC3)n1` (stereo not drawn): the growth was 54.9% (inactive).

On to `O=S(=O)(Nc1ccc(Br)cc1)c1ccc(-c2cnc(C3CC3)o2)cc1`, for which the growth is 13.9% (inactive).

As for `O=C1N/C(=N/N=C(c2ccccc2)c2ccccc2)S/C1=C\c1ccc(Br)cc1`, the growth was 81.8% (inactive).

As for `COc1cc(OCc2cccc(-c3ccc4c(c3)OCCO4)c2C)cc(OC)c1C=O`, the growth was 67.6% (inactive).

With `COC(=O)c1c(C)nc(C)c2c1C(=O)C(Br)=C(NCCCCO)C2=O`, the growth is 19.5% (inactive).

In the case of `COc1ccc(CNc2c3ccccc3nc3ccccc23)cc1OC`, the growth was 4.44% (active).

In the case of `COc1cc(/C=C/C(=O)c2ccc(-n3cc(CN4CCN(c5cc6c(cc5F)c(=O)c(C(=O)O)cn6C5CC5)CC4)nn3)cc2)cc(OC)c1OC`, the growth is 99.2% (inactive).

Turning to `CCCCCC(C)(O)C(C(=O)O)c1ccccc1` (stereo not drawn), the growth is 101% (inactive).

On to `C[C@@H]1N=C(c2ccc(Cl)cc2Cl)Nc2nc3ccccn3c2C1=O`, for which the growth is 7.68% (active).

With `O=C(Nc1ccccc1)Nc1ccccc1CNc1nc(Nc2ccc(OCCN3CCCC3)cc2)ncc1Cl`, the growth is 13.8% (inactive).

With `COc1ccc(S(=O)(=O)N(C)c2oc(-c3ccc(Cl)cc3)nc2C#N)cc1`, the growth was 65.9% (inactive).

Take `COc1cccc(C(=O)Nc2cccc(NC(=O)c3ccccn3)c2)c1`: the growth is 93.1% (inactive).

Take `CS(=O)(=O)c1ccc(/C(=N/NC(N)=S)c2ccc(F)cc2)cc1`: the growth was 107% (inactive).

Regarding `CSc1nc(N)c2c(n1)NC(c1ccccc1)C1CCc3ccccc3C1=N2` (stereo not drawn), the growth is 42.7% (inactive).

As to `COc1cccc(CNc2nnc(C)c(C)n2)c1O`, the growth was 105% (inactive).

As to `COc1ccc(NC(=O)CSc2oc(-c3ccccc3)nc2S(=O)(=O)c2ccc(Cl)cc2)c(OC)c1`, the growth was 70.3% (inactive).

As to `O=C(c1ccc(F)cc1)C1CCN(CCn2c(=O)[nH]c3ccccc3c2=O)CC1`, the growth was 98.4% (inactive).

For `CC(=O)OCC(=O)O[C@@H]1C[C@]2(C(C)C)O[C@@]1(C)[C@@H]1CC[C@@H](C)[C@H]1[C@@H]2OC(=O)/C=C/c1ccccc1`, the growth is 82.3% (inactive).

Regarding `O=C(Nc1ncc(Cc2ccccc2)s1)c1cc(-c2ccccc2)nc2ccccc12`, the growth was 104% (inactive).

Take `O=c1cc(-c2nccc3c2[nH]c2ccccc23)c2cc(Cl)ccc2o1`: the growth was 7.6% (active).

On to `O=C(CN1C(=O)NC2NC(=O)NC21)N/N=C/c1cccc([N+](=O)[O-])c1` (stereo not drawn), for which the growth is 107% (inactive).

For `CCCCCCCCCCCCCC[n+]1ccc2c(C)c3c(c(C)c2c1)c1cc(O)ccc1n3CC`, the growth was 4.46% (active).

In the case of `C=C(C)[C@@H]1CCC[C@]2(C(=O)OC)CC[C@]3(C)[C@@H](CC[C@@H]4[C@@]5(C)CCCNC(C)(C)[C@@H]5CC[C@]43C)[C@@H]12`, the growth is 56.5% (inactive).

Take `COc1cc2c(cc1-c1c(C)noc1C)ncc1nc(C3CCOCC3)n(C3CCC(OC(F)F)CC3)c12` (stereo not drawn): the growth was 25.9% (inactive).

Consider `O=C1CCC(C(=O)N/N=C/c2ccc([N+](=O)[O-])cc2)N1` (stereo not drawn), for which the growth is 104% (inactive).

Take `COc1cc(C(=O)/C=C/c2c(-c3cccs3)nc3sc(C)cn23)cc(OC)c1OC`: the growth was 3.69% (active).

As to `O=C(NS(=O)(=O)c1ccccc1)n1cc(-c2ccncc2)c(-c2cc(O)cc(Cl)c2)n1`, the growth was 98.4% (inactive).

For `COC(CCP(=O)(c1ccccc1)c1ccccc1)(C(=O)c1ccccc1)c1ccccc1` (stereo not drawn), the growth is 57.5% (inactive).

In the case of `Cn1nc(-c2ccc(Cl)cc2)nc2c(=O)n(C)c(=O)nc1-2`, the growth was -77.3% (active).

As for `CC1(C)CCC[C@]23C(=O)O[C@](O)(C(=O)C4=C[C@@](C)(/C=C/CCCc5ccc6ccc7cccc8ccc5c6c78)CC[C@@]42O)[C@@H]13`, the growth was -69.5% (active).

Take `COc1ccc(C2=C/C(=C\c3ccccc3O)C(=O)N2Cc2ccccc2)cc1`: the growth was 102% (inactive).
